According to PubChem BioAssay (NCI):
About 83,000 compounds went through this panel and 20% of them were active in at least one assay; those are over-represented in the sample as a whole.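 The test compound was applied at a single concentration to cells in 96-well plates for 48 hours, and percent growth was recorded.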 Unmarked numbers belong to inactive results. Active and inactive are the calls of the source.

Tested on: HCT-15 colon
Assay: NCI-60 one-dose screen, 48 h (100 = growth as untreated, 0 = no growth, -100 = all killed)
Conditions: 10 µM unless noted
Experimental: Growth inhibition of the HCT-15 human tumor cell line is measured as a screen for anti-cancer activity. Cells are grown in 96 well plates and exposed to the test compound for 48 hours. Compounds are tested at a single concentration, which is 10^-5 M for most compounds. The reported endpoint is percent growth (GI% or GIPRCNT), where numbers from 0 - 100% represent growth inhibition, and numbers from -100% - 0 represent cell death. For example, a value of 40 represents 60% growth inhibition. A value of 0 means no net growth occurred over the course of the experiment. A value of -40 indicates 40% of cells at the beginning of the experiment died by the end of the experiment. A value of -100 means all cells are dead at the end of the experiment.
NCI-60 Human Tumor Cell Lines Screen was performed using the standard one-dose NCI protocol, which is described in more detail at https://dtp.cancer.gov/discovery_development/nci-60/default.htm.
Compounds with GIPRCNT values below 10 were considered active. Activity score was based on GIPRCNT using the following formula: […]
Score is 0 for GIPRCNT values of 100 or above, 50 for GIPRCNT values of 0, and 100 for GIPRCNT values of -100.

Row | Compound | growth
1 | Nc1c(C(=O)Nc2ccccc2)sc2nc3c(cc12)CCCCCC3 | 16.3%
2 | COc1cc(C(=O)Nc2cc(O)c(CC=C(C)C)c(O)c2)cc2c1O[C@]1(C)CC[C@@H](O)C(C)(C)[C@H]1C2 | 13.3%
3 | NC(=O)c1c(NC(=O)c2ccc(C(F)(F)F)cc2Cl)sc2c1CCC(=O)C2 | -35% (active)
4 | OCCCCc1nccc2c1[nH]c1ccccc12 | 104%
5 | O=S(=O)(NCCNc1cc(-c2c(-c3cccc(O)c3)nc3sccn23)ccn1)c1ccc(Br)cc1 | 44.8%
6 | O=C1CSC(c2ccc(O)cc2)N1c1nnc(Cn2cnnc2)o1 (stereo not given) | 110%
7 | COc1ccc(O)c(-c2cc(-c3ccccc3)c(C#N)c(=O)[nH]2)c1 | 100%
8 | CN(C)CCN1C(=O)c2cccc3c(-c4ccc(-c5nc6c7ccccc7c7ccccc7c6[nH]5)cc4)ccc(c23)C1=O | 102%
9 | C[C@@H]1CC[C@@H]2[C@@H]1[C@H](OC(=O)/C=C/c1ccccc1)[C@]1(CCCOCCOCCOCCOC(=O)CCCC[C@@H]3SC[C@@H]4NC(=O)N[C@@H]43)C[C@@H](OC(=O)CO)[C@@]2(C)O1 | 106%
10 | N=C(N)c1ccc(-c2ccc(-c3ccc(Cl)c(Cl)c3)o2)nc1 | 17.2%
11 | CCCN1CCN(c2ccc3nc(-c4ccc5nc(-c6cc(OC)c(OC)c(OC)c6)[nH]c5c4)[nH]c3c2)CC1 | 99.5%
12 | O=C(Nc1ccccc1Cl)OCCN1CCOCC1 | 102%
13 | CCCCCCN(CCCCCC)CC(O)c1cccc2ccc(Cl)cc12 (stereo not given) | 53.4%
14 | CC(=O)Nc1nccs1 | 98%
15 | Cc1[nH]c(-c2nc3ccccc3[nH]2)c(C)c1C(=O)NNc1ccc(Cl)cc1 | 94.1%
16 | COc1ccc(/C=C2\COc3ccc(O)cc3C2=O)cc1OC | 71.3%
17 | COc1cc(-c2ccc(N=Nc3c(O)c(C(=O)Nc4ccccc4OC)cc4ccccc34)c(OC)c2)ccc1N=Nc1c(O)c(C(=O)Nc2ccccc2OC)cc2ccccc12 | 101%
18 | C(=C\c1nc2ccccc2[nH]1)/c1nc2ccccc2[nH]1 | 100%
19 | COc1ccc2c(c1)/C(=C\c1sc(=S)[nH]c1O)C(C(=O)O)=N2 | 100%
20 | C=CCO[C@H]1CO[C@H]2[C@@H]1OC[C@@H]2Oc1ccc(Nc2ccnc(Nc3ccc(O[C@H]4CO[C@H]5[C@@H]4OC[C@@H]5OCC=C)c(Cl)c3)n2)cc1Cl | -78.5% (active)

Row | Compound | growth
21 | COC(=O)CNC(=O)C(=O)c1c(O)c(O)c(C(C)C)c2cc(C)c(-c3c(C)cc4c(C(C)C)c(O)c(O)c(C(=O)C(=O)NCC(=O)OC)c4c3O)c(O)c12 | 18.3%
22 | CC(C)(C)N1CC(OC(N)=O)C1 | 113%
23 | NS(=O)(=O)c1cn(-c2ncnc3nc[nH]c23)ccc1=O | 94%
24 | O=C(NC1CCOCC1)c1ccc2c(c1)CN(c1ncc(Cc3cccc(-n4cccn4)c3)s1)CC2 | 79.3%
25 | CN(C)S(=O)(=O)n1cnc([C@@H]2[C@@H]3C(=O)OC[C@@H]3C[C@]23N=CN(Cc2ccccc2)C3=O)c1 | 98.4%
26 | O=C(NC(=S)Nc1ccc(-c2nc3ccccc3[nH]2)cc1)c1ccc2ccccc2c1 | 29.2%
27 | CCN(CC)c1ccc(Nc2ccc(CC(=O)c3ccccc3)cc2)cc1 | 88.7%
28 | COC(=O)[C@]12CC[C@@H](C)[C@H](C)[C@@H]1C1=CC[C@@H]3[C@@]4(C)C(C=O)=C[C@@](C)(CO)C4=CC[C@@]3(C)[C@]1(C)CC2 | 9.41% (active)
29 | COc1ccc(C2=NC(=O)NC2c2ccc(OC)cc2)cc1 (stereo not given) | 48.4%
30 | COc1ccc(OC)c(Nc2nc3nonc3nc2Nc2cc(OC)ccc2OC)c1 | 73.5%
31 | CCOC(=O)c1c(C)nc2c(c1N)/C(=C/c1ccc(OC)cc1)C(=O)N2Cc1ccc(F)cc1 | -80.6% (active)
32 | CCOc1cccnc1/C=N/NC(N)=S | 40.2%
33 | CCOC(=O)C(=CNc1ccccc1[N+](=O)[O-])C(=O)OCC | 108%
34 | CCCCCCCCc1cc[n+](CC(=O)c2ccc(Br)cc2)cc1 | 47%
35 | O=C(O)CC1Sc2ccccc2NC1=O (stereo not given) | 109%
36 | C=C(C)C1CCC(=C)C2CCC3(C)OC12/C=C(/COC(C)=O)CCC3O (stereo not given) | 96.1%
37 | CCc1c(C(=O)N[C@@H]2c3cc(Cl)ccc3CC[C@@H]2O)[nH]c(C)c1C(C)=O | 41.1%
38 | COc1cc(/C=C/C(=O)c2ccc(Nc3nc(Nc4ccccc4)nc(Nc4ccc(Cl)cc4)n3)cc2)cc(OC)c1OC | 55.8%
39 | Cc1[nH]c(-c2nc3ccccc3[nH]2)c(C)c1C(=O)N1CCc2sccc2C1 | 90%
40 | CCOC(=O)c1c(C)[nH]c(C(=O)CCC(=O)OC)c1C | 92.4%
